Sampled rows, rich in hits. Any-hit rate of the full collection: about 3.1%.
D3 antag: blocks the human D3 dopamine receptor; D3R cells, DiscoveRx beta-arrestin luminescence, antagonist mode; hits give low values; max response, negative = inhibition, %; 360,000 compounds, 2.5% hits; AID 652054; in the data active = max response below about -50%; inconclusive = no clear call, values can overlap the other calls; note: % is set by controls: 0 for no effect and ±100 for the full control effect
Target sequence (P35462 whole entry, looked up): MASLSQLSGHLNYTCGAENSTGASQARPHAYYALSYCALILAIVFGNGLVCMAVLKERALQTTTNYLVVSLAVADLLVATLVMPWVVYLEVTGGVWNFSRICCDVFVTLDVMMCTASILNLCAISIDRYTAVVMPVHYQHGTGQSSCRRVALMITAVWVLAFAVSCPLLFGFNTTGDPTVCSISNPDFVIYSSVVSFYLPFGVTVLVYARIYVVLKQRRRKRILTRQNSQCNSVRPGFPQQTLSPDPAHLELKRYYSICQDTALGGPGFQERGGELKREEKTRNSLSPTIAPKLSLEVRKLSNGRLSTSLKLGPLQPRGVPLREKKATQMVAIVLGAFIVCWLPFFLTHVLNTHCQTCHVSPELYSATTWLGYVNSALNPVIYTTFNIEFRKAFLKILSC
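Cells expressing the human receptor were seeded at 1500 cells/well, incubated overnight at 37 degrees C in 5% CO2, then exposed to library compounds with dopamine controls for 90 minutes at 37 degrees C before luminescent detection.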
uPA generation: blocks generation of uPA at the cell surface | cell surface uPA generation assay, qHTS | Potency, µM (highest dose often 38.3 µM), without a hit: at the top dose activity change, negative = inhibition, hits mostly inhibitors | 330,000 compounds, 0.31% hits; active = well fitted inhibition curve with a large enough effect; inconclusive = small, poorly fitted or top-dose-only effect; inactive = no such curve, though single readings can be large or run the other way; tested in mouse RAW 264.7 cells; note: potency is the fitted concentration of half-maximal effect; % is set by controls: 0 for no effect and ±100 for the full control effect; nearly all actives have a fitted effect of over 55% in size
DRD3 agonist: activates the human D3 dopamine receptor; max activation, %; AID 652048; 410,000 compounds, 0.58% hits; P35462; D3R DiscoveRx beta-arrestin cells, luminescence, 90 min; in the data active = max activation above about 30%; note: 0% is about no effect
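Cells at 1500/well, incubated overnight, then treated with pinned compounds (dopamine as control) for 90 min at 37 degrees C. DiscoveRx reagent added for 30 - 60 minutes at room temperature; luminescence read.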
RGS4 inhibitor: inhibitors of human regulator of G protein signaling 4; P49798; Transcreener GDP fluorescence polarization, RGS4-accelerated GTP hydrolysis; Potency, µM (doses to about 114 µM), for inactives: at the highest dose activity change, negative = inhibition, actives largely listed as inhibitors; 390,000 compounds, 0.039% hits; AID 504845; active = well fitted inhibition curve with a large enough effect; inconclusive = small, poorly fitted or top-dose-only effect; inactive = no such curve, though single readings can be large or run the other way; note: potency is the fitted concentration of half-maximal effect; % is set by controls: 0 for no effect and ±100 for the full control effect; nearly all actives have a fitted effect of over 75% in size
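MLSMR compounds (23 nl, pin-transferred) preincubated 10 min at room temperature with a 500nM (2x) first reagent, then RGS4 at 900nM (2x) plus Transcreener GDP mix added; fluorescence polarization (620/688 nm) read before and after 90 min at 30 °C.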
* = called active by the depositor; ? = inconclusive; / = no result given; [ ] = another dose, or the depositor's remark.

SMILES | D3 antag | uPA generation | DRD3 agonist | RGS4 inhibitor
Clc1ccccc1OCCN1CCCCC1 | -80* | 3% | -22 | 4%
CCOC(=O)CCC(NC(=O)c1cncc(O)c1)C(=O)OCC (configuration not stated) | -65* | 0% | -1 | -8%
O=c1ccn([C@@H]2O[C@H](CNCC3=Cc4cc(O)ccc4OC3)[C@@H](O)[C@H]2O)c(=O)[nH]1 | 47 | 1% | 55* | -1%
CN(Cc1c(O)ccc2c1oc(=O)c1ccccc12)C1CCCCC1 | -57* | / | -58 | -5%
COc1ccccc1C1CCN(Cc2ccccc2)CC1 | -116* | 2% | -24 | -13%
CCCNC(=O)C1(C)CCCN(C(=O)c2cc3ccccc3s2)C1 (configuration not stated) | 12 | / | -3 | /
OC(COc1ccccc1Cl)CN1CCN(CC(O)COc2ccccc2Cl)CC1 (configuration not stated) | ? | -8% | -1 | 34%
CCc1ccc(NC(=O)c2ccc(F)c(S(=O)(=O)N3CCN(c4cc(C)ccc4C)CC3)c2)cc1 | / | / | 11 | 15%
Cc1ccc(NC(=O)Cn2ccn(-c3ccccc3)c(=O)c2=O)cc1 | / | / | 1 | -15%
CCOC(=O)c1cnc2ccc(C)cc2c1Nc1ccc(OCc2ccccc2Cl)cc1 | / | / | 14 | -2%
COc1cccc(/C=C2/C(=O)NN(c3ccc(F)cc3)C2=O)c1 | -11 | -8% | -4 | ?
Cc1cc(=O)oc2cc(OCC(O)CN3CCN(c4ccc(F)cc4)CC3)ccc12 (configuration not stated) | ? | -6% | 3 | -13%
C#CCN(C)CC/C=C1\c2ccccc2CSc2ccccc21 | -71* | -10% | -21 | 2%[11.4 µM]
Cc1cc(-c2ccc(S(=O)(=O)N(C)c3ccc(C)c(C)c3)s2)on1 | ? | ? | -1 | -29%
COc1ccc(N(Cc2cc3cccc(C)c3[nH]c2=O)C(=O)c2cccc(Cl)c2)cc1 | / | / | 3 | 24%
COc1cc(C(=O)N(CCc2ccccc2)C2=CC3CCC(C2)N3C)cc(OC)c1OC (configuration not stated) | 6 | 3% | -1 | -25%[11.4 µM]
CNC(=O)COC(=O)c1[nH]c(C)c(C(C)=O)c1C | -79* | -9% | -3 | 36%
Cc1ccc(NC(=O)c2cccc(C(F)(F)F)c2)cc1NC(=O)c1[nH]cnc1C(N)=O | 46 | 1% | 31* | 0%
CCOc1ccc(OC(=O)c2cn(-c3ccc(C)cc3)c(=O)c3ccccc23)cc1 | / | / | -5 | ?
Cc1ccc(C)c(S(=O)(=O)/N=C2\C=C(NS(=O)(=O)c3ccccc3)C(=O)c3ccccc32)c1 | ? | 1% | -5 | 10%
OC(CSc1c(Cl)cccc1Cl)CN1CCN(c2ccccc2F)CC1 (configuration not stated) | -56* | / | 20 | 4%
CC1(C)CC(=O)c2sc(NC(=O)c3ccco3)nc2C1 | -25 | 10µM* | -8 | -5%
COc1ccccc1-c1cc(C(F)(F)F)nc(S(=O)(=O)CCCC(=O)Nc2cc(C)on2)n1 | -82* | -8% | -1 | 9%
COc1ccc(C(CNC(=O)c2oc3ccc(Br)cc3c2C)N2CCCCC2)cc1 (configuration not stated) | -76* | -2% | -15 | -14%
Cc1cc(F)ccc1-c1cc(C(=O)Nc2ccccc2)[nH]n1 | -85* | / | -12 | /
SMILES | D3 antag | uPA generation | DRD3 agonist | RGS4 inhibitor
O=S(=O)(NCCc1csc2nc(-c3ccc(Cl)cc3)nn12)c1ccc(Oc2ccccc2)cc1 | / | / | -2 | -1%
Cc1ccc(S(=O)(=O)NC(CC(=O)O)c2ccco2)cc1 (configuration not stated) | -15 | / | -9 | 18%
O=C(N/N=C/c1cc([N+](=O)[O-])ccc1O)NC12CC3CC(CC(C3)C1)C2 | -22 | -5% | -4 | 2%
CCCCCCCCCCC[N+](C)(C)CC/C=C1/c2ccccc2Sc2ccc(Cl)cc21 | -124* | -11% | -3 | -52%
CCOC(=O)Cn1c(=O)n(CC2CCCO2)c2nc(-c3ccc(C(C)C)cc3)nc(C(N)=O)c21 (configuration not stated) | / | / | 5 | 14%
Cc1ccc(OCC(=O)Nc2ccc(Cl)c(-c3nc4ncccc4o3)c2)c(C)c1 | / | / | 15 | 4%
COc1ccc(N=C2NC(=O)S/C2=C\c2ccc(N(C)C)cc2)cc1 | -66* | -3% | -16 | -27%
Cc1nc(Nc2ccc(Cl)cc2)c2nnn(Cc3ccccc3)c2n1 | 6 | -1% | 1 | ?
COc1ccccc1Cc1nc2ccccc2nc1SCC(=O)NCc1ccccc1Cl | / | / | 8 | -4%
